The source of these data is PubChem BioAssay.

In experiment [1] the target is Albumin (Bos taurus) (UniProt P02769). The experiment can be described thus: bovine serum albumin binders on microarray, profiling panel, artefact control for SMM control protein annotation, biochemical, small-molecule microarray, Alexa647 label, 635/667 nm fluorescence (AID 1118).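 Further: score merges 667 nm emission intensity and signal-to-noise per printed compound spot.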 The conditions noted are these: BSA-A647 binding, fluorescence 635 nm, higher = more signal.

Experiment [2] in a line: small-molecule microarray binders of probe aXIP, primary screen, biochemical, NeuroSMM set, 635/667 nm fluorescence (AID 1119).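 Further: probe is the protein aXip251-270 applied at 1 µg/mL to compound-printed slides; binding of probe to printed compounds measured as 667 nm fluorescence plus signal to noise.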 The note with it: higher = more signal, called active from +8 up or from −8 down.
Experiment [3] can be described thus: small-molecule binders of probe aNOTCH3, primary screen, biochemical, small-molecule microarray, 635/667 nm fluorescence (AID 1120).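 Further: probe is a biotin-tagged antibody raised against NOTCH3 rather than NOTCH3 protein; score merges spot fluorescence near 667 nm with spot signal to noise.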 The note with it: higher = more signal.
Experiment [4] is described as follows: small-molecule binders of probe aNOTCH2, primary screen, biochemical, small-molecule microarray, 635/667 nm fluorescence (AID 1121).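 Further: score merges feature fluorescence read at 667 nm with its signal to noise.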 The conditions noted are these: higher = more signal.
Experiment [5] deals with Carbonic anhydrase 2 (Homo sapiens) (UniProt P00918). The experiment can be described thus: CAII small-molecule binders, profiling panel, biochemical, small-molecule microarray, Alexa647-labelled CAII (AID 1122). The note with it: CAII-A647 binding fluorescence, higher = more signal.
Experiment [6] can be described thus: COS7 lysate on small-molecule microarray, probe aHis, 635 nm (AID 1123).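 Further: z-score combines 667nm fluorescence intensity with signal-to-noise per printed compound spot.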 The note with it: COS7 cell lysate, fluorescence, higher = more signal.
A short description of experiment [7]: compound binding in COS7 lysate, probe aLAP1, primary screen, cell lysate, small-molecule microarray (AID 1124).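 Further: lysate comes from COS7 cells expressing LAP1 and is applied at 0.3 µg/mL; score merges spot fluorescence near 667 nm with signal-to-noise over triplicate slides.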 The conditions noted are these: probe aLAP1, fluorescence, higher = more signal.
Experiment [8] deals with Sam68 (KHDRBS1). The experiment can be described thus: Sam68 small-molecule binders, primary screen, biochemical, small-molecule microarray, 635 nm fluorescence (AID 1125).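 Further: score merges 667 nm channel intensity with signal to noise over triplicate slides.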 The note with it: small-molecule microarray binding, higher = more signal.
In experiment [9] the test system is Chordin-like protein 2 (CHRDL2). The experiment can be described thus: CHRDL2 small-molecule binders, primary screen, biochemical, small-molecule microarray, 635 nm fluorescence (AID 1126).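 Further: printed compound slides probed with Chrdl2 protein at 4 µg/mL for 1 h at 4 C; score merges 667 nm emission intensity with signal to noise over three replicate slides.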 The note with it: small-molecule microarray binding, fluorescence 635 nm; higher = more signal.
The target of experiment [10] is Concanavalin-A (Canavalia ensiformis) (UniProt P02866). The experiment can be described thus: ConA small-molecule binders, primary screen, artefact control for SMM control protein annotation, biochemical, small-molecule microarray, Alexa647 label, 635 nm (AID 1127).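 Further: z combines 667 nm emission intensity with signal-to-noise across three replicate slides.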 The conditions noted are these: ConA-A647 binding fluorescence, higher = more signal.
The nature of experiment [11]: anti-His antibody binders, primary screen, artefact control for SMM control protein annotation, biochemical, small-molecule microarray, 635 nm fluorescence (AID 1128).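 Further: score merges feature fluorescence with signal-to-noise for each printed compound spot.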 The conditions noted are these: anti-His Alexa647 antibody binding, higher = more signal.
Experiment [12] relates to Human papillomavirus type 1a E7 protein (residues 1-88). In words: HPV1a E7 small-molecule binders, primary screen, biochemical, small-molecule microarray, residues 1-88, 635 nm (AID 1129). The note with it: small-molecule microarray binding, fluorescence 635 nm; higher = more signal.
Experiment [13] has as its target Focal adhesion kinase 1 (Homo sapiens) (UniProt Q05397). In words: small-molecule microarray binders of FAK, primary screen, biochemical, 635/667 nm fluorescence, BSA, DTT (AID 1130).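 Further: composite of spot emission at 667 nm and signal to noise over triplicate slides.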 The note with it: PTK2 binding, 635 nm fluorescence, higher = more signal.
Experiment [14] concerns Fibrinogen (Alexa647-labelled). The experiment can be described thus: fibrinogen binders on compound microarrays, profiling panel, artefact control for SMM control-protein annotation, biochemical, small-molecule microarray, 635/667 nm fluorescence (AID 1131).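 Further: z-score merges 667 nm fluorescence with per-spot signal-to-noise over triplicate slides.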 The conditions noted are these: fibrinogen-A647 binding fluorescence, higher = more signal.
Experiment [15] addresses Follistatin (Homo sapiens) (UniProt P19883). The experiment can be described thus: follistatin binders on small-molecule microarrays, primary screen, biochemical, small-molecule microarray, 635/667 nm fluorescence (AID 1132). The conditions noted are these: FST binding, 635 nm fluorescence, higher = more signal.
Experiment [16] has as its target Fibroblast growth factor 2 (Homo sapiens) (UniProt P09038). The experiment can be described thus: FGF2 binders on small-molecule microarrays, primary screen, biochemical, small-molecule microarray, 635/667 nm fluorescence (AID 1133). The note with it: small-molecule microarray binding, FGF2, fluorescence 635/667; higher = more signal.
A short description of experiment [17]: mitochondrial membrane potential change in A549 cells, profiling panel, cell-based, JC-1 fluorescence, basal, 24 h, 100 nL (AID 1138).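 Further: A549 lung adenocarcinoma cells under basal conditions with no added stimulus; test concentration not given here.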 The note with it: higher = more signal.
Experiment [18] relates to Lefty1. In words: Lefty1 binders on small-molecule microarrays, primary screen, biochemical, small-molecule microarray, 635/667 nm fluorescence (AID 1139). The note with it: small-molecule microarray binding, fluorescence 635/667; higher = more signal.
For experiment [19], the system named is wheat germ agglutinin (Triticum aestivum), Alexa647-labelled. In words: wheat germ agglutinin binders on compound microarrays, profiling panel, artefact control for SMM control-protein annotation, biochemical, small-molecule microarray, 635/667 nm fluorescence (AID 1140).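 Further: score merges 667 nm feature emission with signal to noise over triplicate slides.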 The note with it: WGA-A647 binding, 635 nm fluorescence, higher = more signal.
Experiment [20] concerns the target Luciferin 4-monooxygenase (Photinus pyralis) (UniProt P08659). The experiment can be described thus: firefly luciferase enzyme inhibitors, primary screen, biochemical, luminescence, purified enzyme, 2006 set (AID 1141).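 Further: cell-free assay with purified firefly luciferase at 100 ng per well in PBS; test concentration not given here.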 The conditions noted are these: SteadyGlo luminescence, 30 min, higher = more signal, called active from +8 up or from −8 down.

The source made the active and inactive calls.

Sequence of Albumin (Bos taurus) (P02769 whole entry, looked up): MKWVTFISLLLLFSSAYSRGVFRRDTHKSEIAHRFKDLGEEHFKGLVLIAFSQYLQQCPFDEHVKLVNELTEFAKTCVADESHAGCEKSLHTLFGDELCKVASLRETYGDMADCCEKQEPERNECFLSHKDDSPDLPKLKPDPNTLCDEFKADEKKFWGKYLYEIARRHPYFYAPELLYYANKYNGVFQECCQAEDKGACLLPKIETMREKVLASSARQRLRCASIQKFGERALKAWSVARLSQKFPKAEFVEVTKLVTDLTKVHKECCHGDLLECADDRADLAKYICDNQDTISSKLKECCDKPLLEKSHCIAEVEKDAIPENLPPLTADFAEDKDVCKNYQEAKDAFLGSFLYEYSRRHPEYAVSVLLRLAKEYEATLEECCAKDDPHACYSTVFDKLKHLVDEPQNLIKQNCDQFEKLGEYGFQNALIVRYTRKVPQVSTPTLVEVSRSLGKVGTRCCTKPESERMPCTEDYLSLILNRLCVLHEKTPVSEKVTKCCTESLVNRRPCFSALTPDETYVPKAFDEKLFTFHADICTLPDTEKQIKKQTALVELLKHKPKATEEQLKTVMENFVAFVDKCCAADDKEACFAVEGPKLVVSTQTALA
Sequence of Follistatin (Homo sapiens) (P19883 whole entry, looked up): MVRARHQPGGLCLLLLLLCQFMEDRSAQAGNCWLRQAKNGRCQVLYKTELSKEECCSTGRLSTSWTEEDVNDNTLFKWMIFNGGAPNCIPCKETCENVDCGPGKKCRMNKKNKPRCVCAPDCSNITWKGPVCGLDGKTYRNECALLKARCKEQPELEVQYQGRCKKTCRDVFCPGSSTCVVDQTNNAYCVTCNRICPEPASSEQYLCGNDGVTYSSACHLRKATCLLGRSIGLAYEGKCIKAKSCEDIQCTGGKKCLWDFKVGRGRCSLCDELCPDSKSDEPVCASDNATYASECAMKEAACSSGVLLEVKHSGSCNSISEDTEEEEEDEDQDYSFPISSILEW
Sequence of Luciferin 4-monooxygenase (Photinus pyralis) (P08659 whole entry, looked up): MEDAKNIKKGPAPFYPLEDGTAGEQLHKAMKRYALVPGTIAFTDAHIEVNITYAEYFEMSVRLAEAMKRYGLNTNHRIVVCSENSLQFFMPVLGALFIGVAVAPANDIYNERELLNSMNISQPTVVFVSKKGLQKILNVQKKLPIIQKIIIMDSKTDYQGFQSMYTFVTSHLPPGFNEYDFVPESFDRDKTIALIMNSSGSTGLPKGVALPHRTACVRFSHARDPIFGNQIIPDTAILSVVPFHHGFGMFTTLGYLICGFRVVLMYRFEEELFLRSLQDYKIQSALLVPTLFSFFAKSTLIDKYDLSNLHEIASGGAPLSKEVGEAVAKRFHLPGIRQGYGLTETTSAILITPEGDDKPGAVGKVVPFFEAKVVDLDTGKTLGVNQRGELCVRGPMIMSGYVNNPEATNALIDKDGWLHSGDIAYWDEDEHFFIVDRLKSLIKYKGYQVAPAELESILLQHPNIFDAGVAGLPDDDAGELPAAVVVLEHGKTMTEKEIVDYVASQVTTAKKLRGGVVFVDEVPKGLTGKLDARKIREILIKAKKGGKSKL
Sequence of Fibroblast growth factor 2 (Homo sapiens) (P09038 whole entry, looked up): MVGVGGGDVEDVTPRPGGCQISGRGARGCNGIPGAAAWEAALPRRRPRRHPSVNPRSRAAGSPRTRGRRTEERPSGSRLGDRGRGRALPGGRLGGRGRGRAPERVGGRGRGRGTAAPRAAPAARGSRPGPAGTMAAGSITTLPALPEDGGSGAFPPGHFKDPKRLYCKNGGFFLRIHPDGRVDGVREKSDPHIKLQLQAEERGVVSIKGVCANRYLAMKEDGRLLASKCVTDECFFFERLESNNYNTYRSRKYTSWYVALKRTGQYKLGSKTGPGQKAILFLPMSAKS
Sequence of Concanavalin-A (Canavalia ensiformis) (P02866 whole entry, looked up): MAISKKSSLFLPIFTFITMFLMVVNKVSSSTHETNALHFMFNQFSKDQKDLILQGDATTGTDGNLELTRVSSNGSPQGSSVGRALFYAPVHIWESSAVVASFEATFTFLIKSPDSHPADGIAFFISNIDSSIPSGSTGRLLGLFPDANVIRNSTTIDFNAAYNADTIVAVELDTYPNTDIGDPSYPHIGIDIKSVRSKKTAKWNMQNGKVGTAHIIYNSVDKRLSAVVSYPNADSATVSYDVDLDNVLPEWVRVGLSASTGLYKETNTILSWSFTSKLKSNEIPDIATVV
Sequence of Focal adhesion kinase 1 (Homo sapiens) (Q05397 whole entry, looked up): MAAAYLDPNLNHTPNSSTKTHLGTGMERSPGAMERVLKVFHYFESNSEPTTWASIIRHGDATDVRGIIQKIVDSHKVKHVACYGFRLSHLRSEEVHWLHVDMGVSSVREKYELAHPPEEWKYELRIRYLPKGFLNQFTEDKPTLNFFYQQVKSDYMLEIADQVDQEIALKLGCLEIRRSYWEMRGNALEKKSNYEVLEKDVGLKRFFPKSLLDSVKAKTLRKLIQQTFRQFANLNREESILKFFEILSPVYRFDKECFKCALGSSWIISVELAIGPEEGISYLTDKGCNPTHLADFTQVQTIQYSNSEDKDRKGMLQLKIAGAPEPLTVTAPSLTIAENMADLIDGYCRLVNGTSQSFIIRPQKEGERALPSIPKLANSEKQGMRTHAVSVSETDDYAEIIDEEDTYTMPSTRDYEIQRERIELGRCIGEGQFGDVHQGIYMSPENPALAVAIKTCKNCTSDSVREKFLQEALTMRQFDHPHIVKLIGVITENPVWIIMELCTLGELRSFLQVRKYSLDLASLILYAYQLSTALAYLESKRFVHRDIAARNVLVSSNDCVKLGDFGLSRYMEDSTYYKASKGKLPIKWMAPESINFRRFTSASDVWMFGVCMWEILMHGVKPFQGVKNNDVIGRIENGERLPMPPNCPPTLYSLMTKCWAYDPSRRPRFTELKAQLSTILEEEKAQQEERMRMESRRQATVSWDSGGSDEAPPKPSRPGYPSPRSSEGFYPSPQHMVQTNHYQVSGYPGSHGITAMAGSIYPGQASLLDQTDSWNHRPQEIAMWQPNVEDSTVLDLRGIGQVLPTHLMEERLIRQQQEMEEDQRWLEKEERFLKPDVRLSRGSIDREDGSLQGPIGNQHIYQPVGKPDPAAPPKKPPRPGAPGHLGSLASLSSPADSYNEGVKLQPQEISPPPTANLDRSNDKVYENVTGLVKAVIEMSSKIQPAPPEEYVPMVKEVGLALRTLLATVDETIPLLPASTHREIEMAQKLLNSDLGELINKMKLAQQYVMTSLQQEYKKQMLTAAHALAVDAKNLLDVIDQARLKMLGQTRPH

For `O=C1NC(=O)C2C1C=CC(C(O)C1CC=CCC1)N2Nc1ccccn1` (stereo not given), the composite z-score in [1] was -0.459; in experiment [3], 0.137; in experiment [4], -0.0272; in [5] it was 0.79; in experiment [6], 0.793; in [7], 0.643. Further, the composite z-score in [8] was 0.231; in experiment [9], 1.05; in experiment [10] it was 0.497; in [11], 1.33; in [12], -0.264; in experiment [13], -0.599. In addition, the composite z-score in experiment [14] was -0.0881; in experiment [15] it was 0.585; in [16], 0.582; in [18], 0.616; in experiment [19], 0.763. In addition, in experiment [2], the composite Z-score is 0.945 (inactive). For the same compound, the z-score is 0.692 in [17] and -1.13 (inactive) in [20].
Consider `O=C1OCC=C[C@H]2OC34C=CCN(Cn5nnc6ccccc65)C(=O)[C@H]3N(CCCCCO)C(=O)[C@@H]4[C@@H]12` (stereo not given in full), for which the composite z-score was -0.552 in experiment [1]; -0.211 in [3]; -0.108 in [4]; 0.9 in experiment [5]; 1.34 in experiment [6]; 0.435 in experiment [7]. In addition, the composite z-score is -0.171 in experiment [8]; -1.87 in experiment [9]; -0.727 in experiment [10]; 0.181 in [11]; -0.185 in [12]; -0.34 in [13]. Further, the composite z-score is -0.566 in experiment [14]; -0.997 in [15]; -0.846 in experiment [16]; -0.992 in experiment [18]; 1.25 in experiment [19]. Further, the composite Z-score in [2] was 0.177 (inactive). Further, the z-score is -1.47 in [17] and 0.365 (inactive) in [20].
Turning to `C=CCN(Cc1ccccc1)C(=O)C(c1cccs1)N(C(=O)/C=C\C(=O)O)c1ccc(CCOCCO)cc1` (stereo not given), the composite z-score is 0.955 in experiment [1]; -0.416 in experiment [3]; -0.135 in experiment [4]; 0.864 in experiment [5]; -0.691 in [6]; -0.679 in experiment [7]. Moreover, the composite z-score in experiment [8] is -1.33; in [9], -2.25; in experiment [10], -0.931; in experiment [11] it was -0.709; in experiment [12], -0.755; in experiment [13], -0.618. The composite z-score in experiment [14] is -1.23; in experiment [15], -1.32; in experiment [16], -0.78; in experiment [18], -1.16; in experiment [19], -1.01. In addition, in experiment [2], the composite Z-score is 0.0165 (inactive). Also, the results for the z-score in experiment [17] and in [20] were 1.37 and -3.88 (inactive), respectively.
As to `NC(=O)N1C(=O)C2C(C1=O)C1C=C(CCCO)C2C(C2CC2)N1Cc1cc2c(cc1Br)OCO2` (stereo not given), the composite z-score was 0.277 in experiment [1]; 0.0242 in experiment [3]; -0.112 in [4]; 0.877 in [5]; 0.872 in [6]; -0.0694 in [7]. For the same compound, the composite z-score is -0.989 in experiment [8]; -0.667 in [9]; -0.0295 in [10]; 1.06 in [11]; -1.06 in experiment [12]; 0.164 in experiment [13]. Besides, the composite z-score was 0.928 in experiment [14]; 0.246 in [15]; -0.407 in [16]; 0.969 in experiment [18]; 0.847 in experiment [19]. Moreover, the composite Z-score in experiment [2] was 0.0861 (inactive). Further, the results for the z-score in [17] and in [20] were 0.158 and -1.13 (inactive), respectively.
On to `NCCCCCCNC(=O)[C@H]1C[C@H]2C(=O)N[C@@H](Cc3ccccc3)C(=O)N2[C@H]1c1cccc(OCCO)c1`, for which the composite z-score in experiment [1] was 0.845; in [3], 0.0657; in experiment [4], -0.0712; in [5], 0.788; in experiment [6] it was 0.446; in [7] it was 0.464. Besides, the composite z-score is 0.58 in experiment [8]; -0.431 in [9]; 1.03 in experiment [10]; 0.786 in experiment [11]; 0.248 in experiment [12]; 0.376 in experiment [13]. In addition, the composite z-score was 0.72 in experiment [14]; 1.08 in [15]; -0.044 in [16]; 0.0358 in experiment [18]; 0.961 in experiment [19]. Moreover, the composite Z-score in experiment [2] was -0.336 (inactive). In addition, the z-score in [17] was 0.481; in [20], 0.0326 (inactive).
Turning to `COc1ccc(NC(=O)O[C@H]2[C@H](OC(=O)c3cc4ccccc4[nH]3)[C@@H](OC(=O)c3cc4ccccc4[nH]3)[C@@H](OC)O[C@@H]2CO)cc1`, the composite z-score was 0.144 in [1]; -0.235 in [3]; -0.0404 in experiment [4]; 0.541 in experiment [5]; 1.24 in experiment [6]; 0.614 in experiment [7]. Also, the composite z-score in experiment [8] is 0.156; in experiment [9] it was -0.113; in experiment [10], -0.586; in experiment [11] it was 1.23; in experiment [12] it was 0.359; in experiment [13], 0.448. Moreover, the composite z-score is 0.662 in experiment [14]; 0.752 in [15]; 1.38 in experiment [16]; 0.194 in [18]; 0.566 in experiment [19]. The composite Z-score in experiment [2] is 0.561 (inactive). The results for the z-score in experiment [17] and in experiment [20] were 0.816 and -2.09 (inactive), respectively.
